This note sets out measurements from PubChem BioAssay (NCI).

The panel holds about 83,000 compounds, 20% with a hit somewhere; the sample as a whole holds those more often.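 Assay: single dose, 48 h. Readout: percent growth (0 = no net growth; negative = cell death). Active: <10.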 Active and inactive are the calls of the source.

For one test, the system named is OVCAR-8 ovarian. Kind of test: NCI-60 one-dose screen, 48 h (100 = growth as untreated, 0 = no growth, -100 = all killed). To be noted: 10 µM unless noted.
Take `O=C(CCCCCCSc1nc(-c2ccc(Cl)cc2)cc(-c2ccc(Cl)cc2)n1)NO`: the growth was 20.5% (inactive).
As for `O=C1CC(C(F)(F)F)Cc2nc3ccc(Br)cc3cc21` (centres undefined), the growth is 95.7% (inactive).
Same read-out and setting: the result for `COc1ccc(C2NC(=O)C(C#N)c3c2sc2c(F)cccc32)cc1` (centres undefined) reads 69.8% (inactive); that for `CCCCCn1sc(=O)n(Cc2ccc(CNC(=O)OCc3ccc4cccc(O)c4n3)cc2)c1=O`, 8.91% (active).
Still for that read-out and setting: the same measure for `O=[N+]([O-])c1cccc(N=NNc2cccc([N+](=O)[O-])c2)c1`: 99.5% (inactive).
In the case of `CCN(CC)CCCOc1ccc2c(c1)O/C(=C\c1cccc(OC)c1)C2=O`, the growth was 90.8% (inactive).
The same measure, in the same setting: the result for `O=C(OCc1ccc2c(Cl)cc(Cl)c(O)c2n1)N1CCNCC1` reads 28.7% (inactive); that for `C=CCCCCOc1ccccc1-c1cnc(OCCCCC=C)n1C`, 83.9% (inactive).
The same measure, in the same setting: the same measure for `CSc1nc(=S)c2nc(SC)n(-c3ccccc3)c2[nH]1`: 100% (inactive); for `CC1Cc2c(Cl)ncnc2N(C)c2ccc(O)cc21` (centres undefined): 29.7% (inactive).
Same read-out and setting: the result for `Nc1nc(Nc2ccccc2)c2ncn(Cc3ccc4c(c3)OCO4)c2n1` reads 55.1% (inactive).
Consider `COc1ccc(-c2cc(-c3ccc(Cl)cc3)nc(SCCCCCCC(=O)NO)n2)cc1`, for which the growth is 21.1% (inactive).
As to `COc1ccc(C(=O)CSc2nccc(Nc3ccc(C(=O)O)cc3)n2)cc1`, the growth is 94.8% (inactive).
Regarding `CC1(C)OC2[C@@H](CNC(=O)NC(=O)NC(=O)CI)O[C@@H](n3cnc4c(NC(=O)Nc5ccccc5)ncnc43)[C@H]2O1` (some centres undefined), the growth is 75.9% (inactive).
On to `Cn1cc(-c2noc(-c3cn(C)c4ncc(F)cc34)n2)c2cc(Cl)ccc21`, for which the growth was 48.7% (inactive).
`COCCCNc1nc(NC(=O)c2cc(Br)cc(C(F)(F)F)c2)cc(-c2cccnc2)n1`: the growth was 87.5% (inactive).
Take `O=C(NCCCNC(=O)OCc1ccc2cccc(O)c2n1)OCc1ccc2cccc(O)c2n1`: the growth was 23% (inactive).
Take `COc1cccc(-c2[nH]c(=S)ncc2C(=O)c2ccccc2)c1`: the growth was 97.4% (inactive).
Same read-out and setting: the result for `CCN(CCO)CCC(=O)c1ccc([N+](=O)[O-])cc1` reads 101% (inactive); that for `Cc1ccc(N)c(O)c1`, 96% (inactive).
Same read-out and setting: the result for `CC(C)C1=NOC(=O)C1=Cc1cn(-c2ccccc2)nc1-c1ccc(Br)cc1` reads 80.8% (inactive).
Consider `Cc1cc[n+](CCCCCCCCCC[n+]2ccc(C)cc2)cc1`, for which the growth was 99% (inactive).
Still for that read-out and setting: the same measure for `C[C@@H](NC(=O)[C@@H](CC(=O)N1CCC(N2CCCCC2)CC1)N1C(=O)[C@@H](N2C(=O)OC[C@@H]2c2ccccc2)[C@H]1/C=C/c1cccc(Cl)c1)c1ccccc1`: 86.8% (inactive).
The same measure, in the same setting: the result for `C/C=C/C1OC23CCCCC2C(C#N)(C(=N)O3)C1(C#N)C#N` (centres undefined) reads 93.9% (inactive); that for `CCCOc1ccc(-c2nc(-c3ccc(N)cc3)cs2)cc1`, 87% (inactive).
For `Cc1ccccc1OC(=O)c1cccc(Cl)c1`, the growth is 112% (inactive).
With `CC(C)c1ccc(C(=O)Nc2nc3ccc(O)cc3s2)cc1`, the growth is 40.6% (inactive).
For the compound `COc1cc(-c2nc(SCCC(C)C)nc(Nc3ccc(S(N)(=O)=O)cc3)c2C#N)cc(OC)c1OC`, the growth is 29.9% (inactive).
Regarding `O=C(CSc1nc2ccc([N+](=O)[O-])cc2[nH]1)Nc1cccc(Cl)c1`, the growth is 18.7% (inactive).
As to `COc1ccc2nc3cc(Cl)ccc3c(Nc3ccc(O)cc3)c2c1`, the growth is 68.5% (inactive).
With `O=C(OCc1ccc2c(Cl)cc(Cl)c(O)c2n1)N1CCN(C(=O)c2cc3cc(F)ccc3[nH]2)CC1`, the growth was 7.64% (active).
Turning to `COc1ccc(C(C(=O)O)c2ccc(OC)cc2)cc1`, the growth is 113% (inactive).
Same read-out and setting: the same measure for `O=C1COCCN1c1ccc(NCc2cn(Cc3ccc(F)cc3)c3ccccc23)cc1`: 70.5% (inactive); for `O=C(Nc1cc(-c2cccnc2)nc(NCCCN2CCOCC2)n1)c1cc(Br)cc(C(F)(F)F)c1`: 58.6% (inactive).
As for `CS(=O)(=O)c1cccnn1`, the growth is 106% (inactive).
Consider `C[C@]12CCc3c(ccc4cc(O)ccc34)[C@@H]1CC[C@H]2O`, for which the growth is 103% (inactive).
On to `CN(Cc1cccc(C(F)(F)F)c1)C(=O)[C@@H](CC(=O)N1CCC(N2CCCCC2)CC1)N1C(=O)[C@@H](N2C(=O)OC[C@@H]2c2ccccc2)[C@H]1/C=C/c1ccccc1`, for which the growth is 93.2% (inactive).

The subject of a further test is OVCAR-5 ovarian. Described as above. To be noted: 10 µM unless noted.
As for `O=C(CCCCCCSc1nc(-c2ccc(Cl)cc2)cc(-c2ccc(Cl)cc2)n1)NO`, the growth was 39.4% (inactive).
`O=C1CC(C(F)(F)F)Cc2nc3ccc(Br)cc3cc21` (centres undefined): the growth was 87.2% (inactive).
`COc1ccc(C2NC(=O)C(C#N)c3c2sc2c(F)cccc32)cc1` (centres undefined): the growth was 85.6% (inactive).
Same read-out and setting: the result for `CCCCCn1sc(=O)n(Cc2ccc(CNC(=O)OCc3ccc4cccc(O)c4n3)cc2)c1=O` reads -42.3% (active); that for `O=[N+]([O-])c1cccc(N=NNc2cccc([N+](=O)[O-])c2)c1`, 94.6% (inactive).
As for `CCN(CC)CCCOc1ccc2c(c1)O/C(=C\c1cccc(OC)c1)C2=O`, the growth was 95.7% (inactive).
Still for that read-out and setting: the result for `O=C(OCc1ccc2c(Cl)cc(Cl)c(O)c2n1)N1CCNCC1` reads 55.5% (inactive); that for `C=CCCCCOc1ccccc1-c1cnc(OCCCCC=C)n1C`, 95.2% (inactive); that for `CSc1nc(=S)c2nc(SC)n(-c3ccccc3)c2[nH]1`, 104% (inactive).
The same measure, in the same setting: the result for `CC1Cc2c(Cl)ncnc2N(C)c2ccc(O)cc21` (centres undefined) reads 102% (inactive); that for `Nc1nc(Nc2ccccc2)c2ncn(Cc3ccc4c(c3)OCO4)c2n1`, 71.5% (inactive).
On to `COc1ccc(-c2cc(-c3ccc(Cl)cc3)nc(SCCCCCCC(=O)NO)n2)cc1`, for which the growth is 34.1% (inactive).
Consider `COc1ccc(C(=O)CSc2nccc(Nc3ccc(C(=O)O)cc3)n2)cc1`, for which the growth was 103% (inactive).
Same read-out and setting: the result for `CC1(C)OC2[C@@H](CNC(=O)NC(=O)NC(=O)CI)O[C@@H](n3cnc4c(NC(=O)Nc5ccccc5)ncnc43)[C@H]2O1` (some centres undefined) reads 93% (inactive); that for `Cn1cc(-c2noc(-c3cn(C)c4ncc(F)cc34)n2)c2cc(Cl)ccc21`, 61.9% (inactive).
As for `COCCCNc1nc(NC(=O)c2cc(Br)cc(C(F)(F)F)c2)cc(-c2cccnc2)n1`, the growth is 100% (inactive).
On to `O=C(NCCCNC(=O)OCc1ccc2cccc(O)c2n1)OCc1ccc2cccc(O)c2n1`, for which the growth is 59.9% (inactive).
In the case of `COc1cccc(-c2[nH]c(=S)ncc2C(=O)c2ccccc2)c1`, the growth was 93.8% (inactive).
Turning to `CCN(CCO)CCC(=O)c1ccc([N+](=O)[O-])cc1`, the growth was 116% (inactive).
Still for that read-out and setting: the result for `Cc1ccc(N)c(O)c1` reads 108% (inactive).
Still for that read-out and setting: the result for `CC(C)C1=NOC(=O)C1=Cc1cn(-c2ccccc2)nc1-c1ccc(Br)cc1` reads 100% (inactive); that for `Cc1cc[n+](CCCCCCCCCC[n+]2ccc(C)cc2)cc1`, 97.9% (inactive).
The same measure, in the same setting: the result for `C[C@@H](NC(=O)[C@@H](CC(=O)N1CCC(N2CCCCC2)CC1)N1C(=O)[C@@H](N2C(=O)OC[C@@H]2c2ccccc2)[C@H]1/C=C/c1cccc(Cl)c1)c1ccccc1` reads 115% (inactive).
For the compound `C/C=C/C1OC23CCCCC2C(C#N)(C(=N)O3)C1(C#N)C#N` (centres undefined), the growth was 103% (inactive).
The same measure, in the same setting: the result for `CCCOc1ccc(-c2nc(-c3ccc(N)cc3)cs2)cc1` reads 108% (inactive); that for `Cc1ccccc1OC(=O)c1cccc(Cl)c1`, 104% (inactive); that for `CC(C)c1ccc(C(=O)Nc2nc3ccc(O)cc3s2)cc1`, 40.6% (inactive).
For `COc1cc(-c2nc(SCCC(C)C)nc(Nc3ccc(S(N)(=O)=O)cc3)c2C#N)cc(OC)c1OC`, the growth was 53.9% (inactive).
The same measure, in the same setting: the result for `O=C(CSc1nc2ccc([N+](=O)[O-])cc2[nH]1)Nc1cccc(Cl)c1` reads 61.4% (inactive); that for `COc1ccc2nc3cc(Cl)ccc3c(Nc3ccc(O)cc3)c2c1`, 104% (inactive); that for `O=C(OCc1ccc2c(Cl)cc(Cl)c(O)c2n1)N1CCN(C(=O)c2cc3cc(F)ccc3[nH]2)CC1`, 40.7% (inactive).
Regarding `COc1ccc(C(C(=O)O)c2ccc(OC)cc2)cc1`, the growth is 108% (inactive).
On the same count and under the same terms, the same measure for `O=C1COCCN1c1ccc(NCc2cn(Cc3ccc(F)cc3)c3ccccc23)cc1`: -40.3% (active).
In the case of `O=C(Nc1cc(-c2cccnc2)nc(NCCCN2CCOCC2)n1)c1cc(Br)cc(C(F)(F)F)c1`, the growth was 81.4% (inactive).
Consider `CS(=O)(=O)c1cccnn1`, for which the growth was 81.1% (inactive).
Still for that read-out and setting: the result for `C[C@]12CCc3c(ccc4cc(O)ccc34)[C@@H]1CC[C@H]2O` reads 107% (inactive); that for `CN(Cc1cccc(C(F)(F)F)c1)C(=O)[C@@H](CC(=O)N1CCC(N2CCCCC2)CC1)N1C(=O)[C@@H](N2C(=O)OC[C@@H]2c2ccccc2)[C@H]1/C=C/c1ccccc1`, 104% (inactive).
